Screening data deposited in PubChem by National Center for Advancing Translational Sciences (NCATS).
Shown are actives, neighbours in structure and some others; about 3.2% of the full set was active somewhere.
GLP-1R agonist – activates the human GLP-1 receptor. Potency, µM (top dose mostly 45.6 µM), inactives show at the top dose activation, hits mostly activators. P43220. 380,000 compounds, 0.007% hits. HEK293 GLP-1R CRE-luciferase, luminescence, 4-6 h; cells express a hypersensitive GLP-1R form; further: % of control where 0% means no effect
Target sequence (P43220 whole entry, looked up): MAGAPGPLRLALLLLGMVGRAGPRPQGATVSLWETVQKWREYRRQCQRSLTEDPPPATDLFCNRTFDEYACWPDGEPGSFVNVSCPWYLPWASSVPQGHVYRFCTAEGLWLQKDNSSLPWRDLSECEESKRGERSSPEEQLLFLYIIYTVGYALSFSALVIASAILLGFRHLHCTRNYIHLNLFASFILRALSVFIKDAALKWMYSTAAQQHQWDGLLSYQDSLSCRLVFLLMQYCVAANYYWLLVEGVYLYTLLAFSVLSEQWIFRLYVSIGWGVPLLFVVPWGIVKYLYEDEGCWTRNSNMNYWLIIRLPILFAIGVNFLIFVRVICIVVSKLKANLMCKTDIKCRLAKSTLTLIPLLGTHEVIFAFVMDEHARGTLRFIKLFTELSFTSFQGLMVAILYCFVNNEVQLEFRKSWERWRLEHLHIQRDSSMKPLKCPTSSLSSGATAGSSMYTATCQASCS
HEK293 tox – cytotoxicity counter-screen for GLP-1 receptor inverse agonists; HEK293 cAMP-luciferase reporter cells, luminescence, 24 h; Potency, µM (top dose mostly 38.3 µM), without a hit: at the top dose activity change, negative = inhibition, actives largely listed as inhibitors; 410,000 compounds, 0.13% hits; AID 624418;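 further: loss of luciferase light is scored as toxicity; on the % scale 0 is the no-effect control and ±100 the full control effect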
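1536-well qHTS counterscreen of the MLSMR; 200 cells/uL, 12 h pre-incubation, 23 nL cpd, 24 h at 37 deg C 5% CO2, luciferase detection reagent, 12 min RT, luminescence. Inhibition = undesired.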
GLP1R inv ag – acts as inverse agonist at human GLP-1 receptor; HEK293 GLP-1R CRE-luciferase, luminescence, 24 h; GLP-1R form is constitutively active; AID 624417; 410,000 compounds, 1.6% hits; Potency, µM (highest dose often 38.3 µM), without a hit: at the highest dose activity change, negative = inhibition, most hits filed as inhibitors; P43220; further: on the % scale 0 is the no-effect control and ±100 the full control effect; nearly all actives have a fitted effect of over 55% in size
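GLP-1R inverse agonism mode: basal reporter luminescence in engineered HEK293 cells measured after one day of compound exposure at 37 deg C, with a 12 min room-temperature detection step.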
ClpP mod – qHTS Assay for Activators of ClpP; Potency, µM (series often up to 57.5 µM), without a hit: at the top dose activity change, negative = active; 340,000 compounds, 1.9% hits; purified B. subtilis ClpP, FRET peptide cleavage, 20 min; AID 651965, 2013; active means well fitted falling curve with a large enough effect; inconclusive means small, poorly fitted or top-dose-only effect; inactive means no such curve, though single readings can be large or run the other way; further: the source files actives as falling curves though it sought activators and does not explain the sign; nearly all actives have a fitted effect of over 65% in size
Target sequence (P80244 whole entry, looked up): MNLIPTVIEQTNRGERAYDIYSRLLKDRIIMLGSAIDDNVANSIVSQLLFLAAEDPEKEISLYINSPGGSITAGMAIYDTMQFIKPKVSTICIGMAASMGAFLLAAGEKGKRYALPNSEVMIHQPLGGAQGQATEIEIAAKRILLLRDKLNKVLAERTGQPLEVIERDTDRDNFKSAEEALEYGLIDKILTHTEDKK
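Purified B. subtilis ClpP, 10 microg/mL final in Tris/HCl pH8 with KCl, BSA, glycerol and Tween-20, cleaved an Abz/nitrotyrosine-quenched decapeptide. Fluorescence (ex 320, em 430) was read at 0 and 20 min at room temperature. Delta was normalized to 5.8 microM ADEP and DMSO/no-enzyme controls.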
The depositor's hits bear a star; ? = inconclusive; / = no result shown; [ ] = another dose, or the depositor's remark. Unless noted, the call rests on the fitted dose curve; in most records, active means well fitted curve in the direction sought with a large enough effect; inconclusive means small, poorly fitted or top-dose-only effect, or another doubt; inactive means no such curve, though single readings can be large; an effect the other way counts as inactive or inconclusive. Potency means the concentration at half of the fitted maximal effect.

SMILES	GLP-1R agonist	HEK293 tox	GLP1R inv ag	ClpP mod
COc1ccc(-n2c(N)c(C(=O)NCC3CCCO3)c3nc4ccccc4nc32)c(OC)c1 (stereo not drawn)	6.6%	274.5%	0.0%	31.6µM*
Nc1c(Br)cc(/C=C/c2ccnc3ccccc23)cc1Br	/	/	/	-3.5%
COCCCNC(=O)CSC1=Nc2ccccc2C2=NC(CC(=O)NCc3ccccc3)C(=O)N12 (stereo not drawn)	9.7%	8.6%	2.0%	28.2µM*
CC(C)(C)[C@]1(O)CCN2CC3c4ccccc4CCc4cccc(c43)[C@@H]2C1 (stereo partly drawn)	-0.1%	/	/	/
CCc1nn(CC(=O)NCc2ccc(C)cc2)c(=O)c2cc3occc3n12	/	0.4%	2.1%	-2.1%
CCOC(=O)C1(CCOc2ccccc2)CCN(Cc2cccc(OC)c2OC)CC1	20.8%	-4.0%	10µM*	/
CC(=O)c1ccc(NC(=O)COC(=O)c2ccccc2N=Nc2ccc(N(C)C)cc2)cc1	6.9%	10µM*	43.1%	0.4%
Cc1nn2c(nc(N3CCCCC3)c3ccccc32)c1C=O	10.1%	10.2%	49.8%	12.6µM*
CCCCCCCCN1C(=O)[C@H](CC(=O)NCc2ccc(OC)c(OC)c2)C[C@@]2(C(=O)OCC)CCCC=C12	3.6%	?	10µM*	5.8%
CCOc1ccc(NS(=O)(=O)c2ccc3[nH]cc(C(=O)N4CCCC4)c(=O)c3c2)cc1	/	9.0%	7.0%	-8.8%
Cc1cc(C)cc(NC(=O)Cn2c(=O)n(-c3cc(C)cc(C)c3)c(=O)c3oc4ccccc4c32)c1	/	-5.8%	-14.8%	26.4%
CCOC(=O)c1cccc(NC(=O)CC2C(=O)N(c3ccc(OC)cc3)C(=O)N2C2CCCC2)c1 (stereo not drawn)	/	-6.7%	-17.6%	0.8%
CCN(CC)CCCNC(=O)CSc1nc2nc(C)c(Cc3ccccc3C)c(C)n2n1	/	-5.4%	-14.9%	-10.1%
C=C1C=C(C(F)F)n2ncc(C(=O)N3CCCCC3)c2N1	/	/	/	-1.8%
Cc1cccc(C)c1NC(=O)COC(=O)CCC(=O)c1cccs1	-0.4%	0.7%	-2.1%	-0.4%
O=C(NCCSCc1ccc(Cl)cc1Cl)c1ccc(CN2CCOCC2)cc1	1.1%	2.0%	10µM*	2.0%
Nc1ccc(Cn2ccc3c4c(N)nc(N)nc4ccc32)cc1	13.3%	7.94µM*	?	-28.4%
CCOC(=O)C1=C(C)NC(C)=C(C(=O)OCC)C1c1cccc([N+](=O)[O-])c1	-4.3%	-11.3%	10µM*	-0.7%
COc1ccc(NC(=O)c2oc3ccc(S(=O)(=O)N4CCC5(CC4)OCCO5)cc3c2C)cc1Cl	/	2.3%	8.2%	?
C=CCc1cc(Cl)ccc1OCCNCCN1CCOCC1	-1.8%	12.8%	10µM*	/
COc1cc(C(=O)Nc2ccc3nc(SCc4ccc(C)cc4)sc3c2)cc(OC)c1OC	/	-1.6%	?	?
COc1ccc(S(=O)(=O)n2ccc(-c3cnc(-c4ccccc4)s3)n2)cc1	5.2%	1.0%	-12.7%	28.2µM*
Cc1cc(Br)ccc1NC(=O)c1sc2ncn(Cc3ccccc3Cl)c(=O)c2c1C	/	0.3%	6.2%	2.1%
Cc1ccc2nc(-c3ccc(NC(=O)COC(=O)c4ccco4)cc3)sc2c1	-7.0%	5.4%	7.5%	7.08µM*
CCc1sc(-c2cc3cccc(OC)c3oc2=O)nc1-c1ccccc1	/	/	/	14.1µM*
SMILES	GLP-1R agonist	HEK293 tox	GLP1R inv ag	ClpP mod
COc1ccc2c(c1)CCc1c(C(=O)N3CCOCC3)noc1-2	-1.7%	-21.0%	?	-1.8%
COc1ccc(S(=O)(=O)N2CCCCCC2)cc1C(=O)N(C)Cc1ccc(C(C)(C)C)cc1	7.6%	-2.2%	5.62µM*	/
O=C(O)CN1CCN(CC(=O)O)CCN(CC(=O)O)CCN(CC(=O)O)CC1	-5.9%	-2.2%	2.7%	0.2%
CCOC(=O)c1cc(OC(=O)c2ccccc2C)n(-c2ccccc2)n1	-0.9%	4.9%	0.1%	0.7%
COc1ccc(-n2nc(C(=O)NCC(=O)NCC3CCCO3)c3ccccc3c2=O)c(OC)c1 (stereo not drawn)	-10.4%	-19.6%	-7.2%	0.5%
COc1cc(OC)cc(-c2c(-c3ccc(F)cc3)c3cc(Br)ccc3n2C)c1	-3.5%	-20.6%	7.94µM*	4.6%
COc1ccc(C(=O)N[C@H](C(=O)Nc2nc3c(s2)CCCC3)C(C)C)cc1	11.4%	-3.8%	?	-0.4%
COc1cc2[nH]c3c(=O)n(CCN(C(C)C)C(C)C)cnc3c2cc1OC	-1.1%	?	?	28.2µM*
Oc1ccc(C[C@H]2CNCCN2CCc2cccc3ccccc23)cc1	9.2%	11.2%	?	-2.2%
COc1ccc(NC(=O)Cc2csc(C)n2)cc1	/	-17.3%	2.5%	0.7%
Fc1ccccc1NC(=S)Nc1ccc(Br)cc1	-15.4%	?	-26.7%	0.1%
COc1ccc(/C=N\NC(=O)c2ccccc2)cc1COc1ccc(F)cc1	-4.6%	-8.5%	7.94µM*	-4.6%
Cc1cccc(-c2noc(-c3ccc(Cl)cc3[N+](=O)[O-])n2)c1	15.1%	43.8%	-2.8%	-1.4%
CC(C)C(=O)Nc1ccc(N2CCN(C(=O)c3cccs3)CC2)cc1	-5.7%	-18.8%	-17.8%	0.8%
CCOC(=O)CN1C(=O)N(c2ccc(C)c(C)c2)S(=O)(=O)c2ccccc21	0.4%	-9.6%	-20.4%	-2.5%
COc1ccc(S(=O)(=O)N2CCCCC2)cc1C(=O)Nc1cccc(C(F)(F)F)c1	/	5.7%	6.3%	-11.6%
COC(=O)c1c(NC(=S)NN2CCN(C)CC2)sc2c1CCC(C)C2 (stereo not drawn)	15.4%	?	10µM*	/
CN(C)CCNC(=O)Nc1ccc(Cl)c(Cl)c1	-13.9%	-10.1%	11.2µM*	-0.3%
O=c1[nH]c(N2CCN(Cc3ccccc3)CC2)nc2c1CCC2	2.8%	15.6%	4.4%	/
C[C@H](CCCC(C)(C)O)[C@H]1CC[C@H]2[C@@H]3CC=C4C[C@@H](O)CC[C@]4(C)[C@H]3CC[C@]12C	-3.5%	/	/	/
Clc1ccc(-c2cc(CN3CCOCC3)no2)cc1	13.2%	1.0%	-14.0%	/
CCOC(=O)CSc1nc2c(c(-c3ccc(C)o3)c1C#N)CCCC2	7.2%	-1.4%	-2.9%	28.2µM*
CCOC(=O)[C@H]1[C@H]2COc3ccc(Br)cc3[C@@H]2N2C(=O)c3cc(Br)ccc3NC(=O)[C@@]12C	-2.3%	-49.3%	2.82µM*	-3.0%
COC(=O)c1c(NC(=O)CCCOc2ccc(C)cc2)sc2c1C(C(=O)OC)CC2 (stereo not drawn)	/	0.3%	-11.7%	-9.2%
O=C1CC(c2nc(-c3ccc(Cl)cc3)no2)CN1c1ccc2c(c1)OCCO2 (stereo not drawn)	/	20.1%	-12.9%	-3.4%
SMILES	GLP-1R agonist	HEK293 tox	GLP1R inv ag	ClpP mod
COc1ccc(S(=O)(=O)N2CCCCCC2)cc1C(=O)N(C)CC(=O)Nc1ccc(Cl)c(Cl)c1	3.7%	-19.9%	10µM*	/
CN1CCN(CCC(=O)Nc2ccc3c(c2)OCO3)CC1	-1.1%	-8.1%	0.4%	0.0%
CCCN(CC(=O)Nc1cc(Cl)ccc1Cl)C(=O)/C=C/c1cc(OC)ccc1OC	18.1%	0.4%	?	?
Cc1ccc(S(=O)(=O)Oc2ccccc2-c2ccccc2)cc1	8.4%	-24.8%	2.51µM*	/
Cc1c(O)ccc(/C=N/Nc2nc(-c3cccnc3)nc3ccccc23)c1O	11.9%	?	10µM*	-4.7%
Cc1noc(/C=C/c2ccccc2F)c1S(=O)(=O)N1CCC(C(=O)NCC(C)c2ccccc2)CC1 (stereo not drawn)	/	5.5%	-15.6%	143.4%
CCCCC(=O)NCc1ccc(Cl)cc1	-0.4%	20.1%	0.3%	20µM*
